TDP-43 yeast inh: rescues yeast growth from TDP-43 toxicity; TDP-43 expressing yeast growth rescue, BacTiter-Glo, 24 h; Potency, µM (titrated, usually from 46.1 µM), for the others: top-dose growth rescue (activation), hits mostly activators; 410,000 tested, 1.8% active; also: % of control where 0% means no effect; nearly all actives have a fitted effect of over 50% in size
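In this qHTS, compounds that restore growth of yeast expressing TDP-43 appear as activators. Cells (OD600=0.02, galactose medium, raffinose-pregrown) are incubated with compound 24 hr at 30 deg C and growth is quantified by BacTiter-Glo.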
aSyn yeast inh: inhibitors of alpha-synuclein toxicity in yeast; Yeast expressing alpha-synuclein, growth rescue, BacTiter-Glo, 24 h; 370,000 tested, 0.14% active; Potency, µM (top dose mostly 46.1 µM), inactives show top-dose growth rescue (activation), hits mostly activators; AID 652106; also: % of control where 0% means no effect; nearly all actives have a fitted effect of over 65% in size
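Galactose-induced alpha-syn yeast (OD600=0.02, raffinose-pregrown) + pinned cpd, 24 hr, 30 deg C; growth by BacTiter-Glo luminescence. Growth restoration scores as activation.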
FUS yeast rescue: suppressors of FUS proteinopathy in yeast. S. cerevisiae FUS-expressing, growth rescue, OD600, 24 h. Potency, µM (highest dose often 76.6 µM), hits mostly activators. 390,000 tested, 0.24% active. AID 1347120;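 also: plate controls were DMSO vehicle for no effect and reference control for full effect; nearly all actives have a fitted effect of over 55% in size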
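Restored growth of FUS-toxic S. cerevisiae, read as 600 nm absorbance after 24 h at 30C in galactose medium (starting OD 0.005). Controls CP55940 and DMSO.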
Mito fusion act: inhibitors of mitochondrial division or activators of mitochondrial fusion; AID 485298; S. cerevisiae fusion-defective mutant growth rescue, CellTiterGlo 48 h; 320,000 tested, 0.23% active; Potency, µM (series often up to 46.1 µM), without a hit: at the top dose growth rescue (activation), actives largely listed as activators; also: % of control where 0% means no effect; nearly all actives have a fitted effect of over 45% in size
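S. cerevisiae fusion-defective temperature-sensitive mutants (e.g. fzo1-1, mgm1-5) grown 48 h at 37C in YPEG (ethanol/glycerol non-fermentable) medium with 23 nl compound per well; growth rescue read as CellTiterGlo luminescence.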
Abeta rescue: restores growth of yeast expressing A-beta42 peptide. Potency, µM (top dose mostly 46.1 µM), hits mostly activators. yeast expressing A-beta42, growth rescue, OD600, 48 h; response scale: 0% DMSO, 100% iron-clioquinol control. 410,000 tested, 0.063% active. AID 1347071; also: nearly all actives have a fitted effect of over 55% in size
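Yeast A-beta toxicity model in growth medium with pinned compounds, 48 h at 30 C; growth read as absorbance at 600 nm. Normalized to FeCl3/clioquinol equimolar mix (positive) and DMSO (negative).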
The depositor's hits bear a star; i = inactive; ? = inconclusive; . = no result given; [ ] = remark or other dose. Only some compounds are listed: those with a hit (about 2.2% of all), similar ones and a draw of the others. Calls follow the shape of the dose curve; as a rule, active = well fitted curve in the direction sought with a large enough effect; inconclusive = small, poorly fitted or top-dose-only effect, or another doubt; inactive = no such curve, though single readings can be large; an effect the other way counts as inactive or inconclusive. Potency is read from the fitted curve at half-maximal effect.

SMILES	TDP-43 yeast inh	aSyn yeast inh	FUS yeast rescue	Mito fusion act	Abeta rescue
COc1ccc(NC(=O)c2ccc(-c3ccccc3C(F)(F)F)o2)cc1	12.6µM*	-13.0%	i	?	i
COc1ccc2nccc(/C=C/c3ccc(N(C)C)cc3)c2c1	.	-26.4%	.	.	.
c1cncc(-c2nnc(-c3cccs3)o2)c1	-0.8%	1.5%	i	-0.3%	i
CCOC(=O)c1c(C)sc(-c2c(-c3ccc(OC)c(F)c3)[nH]c3c2c(=O)[nH]c(=O)n3C)c1O	16.8%	.	?	.	i
C[C@H]1C(=O)CC[C@@]23CCCN2C(=O)CCC[C@@H]13	.	.	i	.	.
CCOC(=O)[C@@]12CCCC3=C1N(CCC3)C(=O)[C@H]2CC(=O)NCCCCc1ccccc1	.	.	i	.	.
Cc1ccc(S(=O)(=O)C(CNS(=O)(=O)c2ccc(F)c(C)c2)c2cccs2)cc1 (stereo not drawn)	?	.	i	.	i
CCc1ccc(-c2c(C)sc(NC(C)=O)c2C(N)=O)cc1	15.8µM*	0.6%	i	1.0%	i
CNC(=S)N1CCN(c2nc(-c3ccc(F)cc3)cs2)CC1	14.7%	-3.8%	i	-0.5%	i
COc1ccc(-c2nnc(-c3ccc(N(C)C)cc3)o2)cc1	-4.5%	-21.0%	?	2.4%	i
Clc1ccc(CSc2nccn2Cc2ccccc2)cc1	15.8µM*	2.7%	i	-12.1%	i
COc1ccc(C)cc1NC(=O)CSCc1ccccc1C	12.6µM*	10.8%	i	1.1%	i
CC(C)(C)C(=O)NC(=S)Nc1ccc(C(F)(F)F)cc1	19.9%	-0.3%	i	-0.7%	12.6µM*
Cc1cc(F)ccc1S(=O)(=O)Nc1ccc2oc3c(c2c1)CC(C)CC3 (stereo not drawn)	35.5µM*	.	i	.	i
Oc1ccc(CNc2ccccc2Br)c2cccnc12	.	.	17.8µM*	.	.
O=C(COc1ccccc1C(=O)Nc1ccccc1)Nc1cccc([N+](=O)[O-])c1	.	-2.5%	.	.	.
Cc1cc(C)c2c(c1)/C(=C/C(=O)c1ccc(Br)s1)C(=O)N2	17.8µM*	-6.6%	?	0.4%	i
CCOC(=O)C(C)Sc1ccc2nnc(-c3ccc(OCC)cc3)n2n1 (stereo not drawn)	.	2.0%	.	.	.
CCCCOc1ccc(NC(=O)Nc2nnc(C)s2)cc1	7.3%	1.26µM*	i	17.0%	i
CCS(=O)(=O)c1ncc(Cl)c(C(=O)Nc2ccccc2)n1	11.2µM*	.	i	.	i
COc1ccc(S[C@]2(C(=O)N3CCCC3)CC(=O)N(C(=O)C3CC3)[C@@H]2c2ccc(OC)cc2)cc1	.	.	i	.	.
O=C(CC1SC(=Nc2cccc3ccccc23)N(Cc2ccccn2)C1=O)Nc1ccccc1Br (stereo not drawn)	?	13.2%	i	-2.3%	?
COc1ccc(-c2nc3cc(C)c(Br)c(C)n3c2CC2CCCCC2)cc1OC	22.4µM*	2.0%	i	.	i
Cc1ccccc1CNC(=O)c1ccc(NC(=O)c2nsc3ccccc23)cc1	?	.	i	.	i
O=C(NCCSc1ccc(Cl)cc1)c1ccco1	7.08µM*	-2.6%	i	0.2%	i
SMILES	TDP-43 yeast inh	aSyn yeast inh	FUS yeast rescue	Mito fusion act	Abeta rescue
Fc1ccc(N2CCN(c3ncnc4c3nc3n4CCCCC3)CC2)cc1	12.8%	.	i	.	i
Cc1cccc(NC(=O)C2CCCN2S(=O)(=O)c2ccc3nc(-c4ccccc4)[nH]c3c2)c1 (stereo not drawn)	28.0%	.	i	.	i
C=CCSc1nnc2c(n1)[nH]c1c(C)cccc12	11.2µM*	-30.0%	i	4.3%	i
O=C(COc1ccccc1)Nc1nnc(-c2ccccc2)o1	?	20µM*	i	0.9%	?
c1cnc(SCCOc2cccc3ccccc23)nc1	11.2µM*	-4.7%	i	15.4%	i
COc1cccc(C2CC(c3cccs3)=NN2C(=O)c2ccco2)c1O (stereo not drawn)	25.1µM*	?	i	?	i
Cc1ccc(NC(=O)CN2C(=O)CSc3ccc(S(=O)(=O)N(C)C)cc32)c(C)c1	11.6%	.	i	.	i
Cc1cccc(-c2nc(SCC(=O)NCC3CCCO3)c3c(=O)n(C)c(=O)n(C)c3n2)c1 (stereo not drawn)	5.6%[9.22 µM]	.	i	.	i
COC(=O)[C@@]1(Cc2ccc(OC)cc2)[C@H]2c3cc(C(=O)N4CCCC4)n(Cc4ccc(S(C)(=O)=O)cc4)c3C[C@H]2CN1C(=O)c1ccccc1	10.9%	4.1%	25.1µM*	.	i
COc1cc(/C=C(/C#N)C(=O)c2c(C)[nH]c3ccccc23)ccc1OCC#N	4.5%	-12.0%	i	-3.5%	i
COc1ccccc1N1CCN(C(=O)Nc2cccc(C)c2)CC1	?	21.8%	i	2.3%	i[9.22 µM]
O=C(c1ccccc1Br)N1CCc2c([nH]c3ccccc23)C1	17.8µM*	?	i	21.1%	i
CCCCCCCCCOC(=O)CNc1nc(C#N)nc(NCC(=O)OCCCCCCCCC)n1	.	0.0%	.	.	.
O=C(Nc1nnc(-c2cccs2)o1)c1cccc(C(F)(F)F)c1	7.08µM*	3.16µM*	i	12.3%	6.31µM*
O=C(CNS(=O)(=O)c1ccc(F)cc1)N1CCN(c2ccccn2)CC1	.	.	i	.	.
Cc1oc(-c2ccccc2F)nc1CS(=O)(=O)CC(=O)N1CCN(c2cccc(C(F)(F)F)c2)CC1	24.6%	.	i	.	i
Cc1ccccc1Nc1nnc(-c2ccc(C)c(S(=O)(=O)NCC3CCCO3)c2)c2ccccc12 (stereo not drawn)	25.7%	.	i	.	i
O=C(N/N=C/c1ccncc1)c1ccccc1OCc1ccc(Br)cc1	31.6µM*	25.7%	i	?	i
O=C(Nc1ccc(Cl)cn1)C1CCCN(c2ncnc3c2nc2n3CCCCC2)C1 (stereo not drawn)	?	1.4%	i	?	i
COc1ccc(OC)c(/C=C/c2sc3ccccc3[n+]2C)c1	.	7.4%	.	.	.
CNc1oc(-c2cccs2)nc1S(=O)(=O)c1ccccc1	-14.8%	0.6%	i	-0.2%	i
Cc1nc(-c2ccc(F)cc2)sc1CCNC(=O)c1ccco1	26.2%	.	i	.	i
CCN(CC)c1ccc(/C=C(/C#N)c2nc3ccc(C)cc3[nH]2)c(OC(C)C)c1	?	-35.2%	8.91µM*	0.5%	i
Cc1cccc([C@@H]2[C@@H]3C(=O)N(Cc4ccccc4)C(=O)[C@@H]3[C@]3(Cc4ccccc4)C(=O)N(c4cccc(F)c4)C(=O)N23)c1	-8.3%	-2.4%	i	-7.1%	i
